According to PubChem BioAssay (NCATS):
“And” between values parts separate entries of the source, which are not always exact repeats. Equal entries are not always repeated. Inconclusive results are not listed. The source made the active and inactive calls. Unless noted, calls come from the whole dose curve; as a rule, active = well fitted curve in the direction sought with a large enough effect; inconclusive = small, poorly fitted or top-dose-only effect, or another doubt; inactive = no such curve, though single readings can be large; an effect the other way counts as inactive or inconclusive.

How the values were obtained:
[1] = Cellular Toxicity (caspase-3) BJ (AID 658);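 note: 0% = DMSO basal and 100% = 10 µM staurosporine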
Procedure, shortened: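 Luminescent aminoluciferin-substrate cleavage reports caspase 3/7 activity in normal human BJ fibroblasts after 16 hr compound exposure at 37 °C. Normalized to DMSO (basal) and 10 uM staurosporine (100%); AC50 from Hill fit of concentration-response.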

[2] = Cellular Toxicity (caspase-3) MRC-5 (AID 659);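 note: 0% = DMSO basal and 100% = 10 µM staurosporine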
Procedure, shortened: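 Luminescence from caspase-cleaved aminoluciferin substrate (Caspase-Glo 3/7, 1 hr RT) reports caspase 3/7 activity in MRC-5 lung fibroblasts after 16 hr compound exposure. Normalized to DMSO basal and 10 uM staurosporine as 100%; AC50 from Hill fits.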

[3] = Cellular Toxicity (caspase-3) Mesangial (AID 660);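 note: combined caspase 3 and 7 activity read by Caspase-Glo luminescence; cells exposed to compound for 16 h before the caspase read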
Procedure, shortened: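 Human renal glomerular mesangial cells, 1000/well, 5 h at 37 C before 16 h compound treatment. Caspase-Glo 3/7 luminescence after 20 min; normalized to DMSO and 100 uM tamoxifen, AC50 from Hill fit.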

[4] = Cellular Toxicity (caspase-3) SK-N-SH (AID 661);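 note: 0% = DMSO basal and 100% = 10 µM staurosporine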
Procedure, shortened: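 Human SK-N-SH neuroblastoma cells, 1500/well, were exposed to compounds for 16 hours at 37 °C. Caspase-Glo 3/7 luminescence was normalized to DMSO (basal) and 10 uM staurosporine (100%), and AC50 came from a Hill fit.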

[5] = Cellular Toxicity (caspase-3) H-4-II-E (AID 663);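 note: cells exposed to compound for 16 hr before readout; 0% = DMSO basal and 100% = 100 µM tamoxifen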
Procedure, shortened: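 Luminescence from caspase-cleaved aminoluciferin substrate, read 20 min after reagent addition, reports caspase 3/7 activation in rat H-4-II-E cells after 16 hr compound exposure. Normalized to DMSO (basal) and 100 uM tamoxifen (100%); AC50 from Hill fits.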

[6] = Cellular Toxicity (caspase-3) NIH 3T3 (AID 666);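 note: 0% = DMSO basal and 100% = 100 µM tamoxifen stimulation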
Procedure, shortened: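 Mouse NIH 3T3 fibroblasts (1000/well) treated 16 h at 37 C; caspase-3/7 activity measured by Caspase-Glo 3/7 luminescence after 20 min. Normalized to DMSO and 100 uM tamoxifen; AC50 from Hill fits.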

[7] = MultiTox-Fluor Cytotoxicity Assay - LYMP1-001 - Dead Cells (AID 946);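 note: 0% = DMSO and 100% = tetraoctylammonium bromide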
Procedure, shortened: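 Seed 2500 LYMP1-001 cells/well, incubate 5 hr at 37 C; add compound, 16 hr at 37 C; add MultiTox-Fluor reagent, 60 min RT; read dead-cell fluorescence Ex/Em=485/520. Normalize to DMSO and 15 uM tetraoctylammonium bromide.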

[8] = Cell Viability - LYMP1-002 - Assay at 16 hr (AID 948);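 note: 0% = DMSO alone and full effect = 92 µM tetraoctylammonium bromide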
Procedure, shortened: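 Acute cytotoxicity is scored as a concentration-dependent fall in intracellular ATP in a human lymphoblastoid line (LYMP1-002) after 16 hr compound exposure at 37 C, measured by luciferase luminescence.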

[9] = Cell Viability - LYMP1-003 - Assay at 24 hr (AID 963);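 note: plate controls were DMSO only for no effect and tetraoctylammonium bromide positive control for full effect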
Procedure, shortened: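 Human lymphoblastoid LYMP1-003 cells, 2500/well, treated 24 h at 37 C in complete medium. Viability read as intracellular ATP by CellTiter-Glo luminescence after 30 min at room temperature; AC50 from Hill-equation fits of qHTS concentration-response.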

[10] = Cell Viability - LYMP1-003 - Assay at 40 hr (AID 964); note: series mostly up to about 92 µM; % is set by controls: 0 for no effect and ±100 for the full control effect; nearly all actives have a fitted effect of over 60% in size
Procedure, shortened: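 LYMP1-003 human lymphoblastoid cells, 2500/well, preincubated 5 h at 37 C, then treated with compound for 40 h at 37 C. Intracellular ATP read by CellTiter-Glo luminescence after 30 min at room temperature; AC50 from Hill-equation fits.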

[11] = Cell Viability - LYMP2-004 (AID 966);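 note: plate controls were DMSO only for no effect and tetraoctylammonium bromide control for full effect; nearly all actives have a fitted effect of over 65% in size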
Procedure, shortened: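 Lymphoblastoid LYMP2-004 cells, 2500 per well, were preincubated for 5 hr and then treated with compound for 24 h at 37 C in complete medium. Viability was read as cellular ATP by CellTiter-Glo luminescence, and AC50 values were taken from Hill fits to concentration-response data.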

[12] = Cell Viability - LYMP2-025 (AID 976);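 note: series mostly up to about 92 µM; plate controls were DMSO only for no effect and tetraoctylammonium bromide control for full effect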
Procedure, shortened: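 Human lymphoblastoid LYMP2-025 cells, 2500/well, exposed 24 h at 37 C in complete medium in 1536-well qHTS. Viability as cellular ATP by CellTiter-Glo luminescence; AC50 from Hill fits of concentration-response data.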

[13] = Cell Viability - LYMP2-002 (AID 977);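 note: series mostly up to about 92 µM; plate controls were DMSO only for no effect and 92 µM tetraoctylammonium bromide for full effect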
Procedure, shortened: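 Luminescent ATP readout (CellTiter-Glo, 30 min room temperature) after 24 h compound exposure at 37 C of a human lymphoblastoid line, 2500 cells/well. AC50 values derived by standard Hill fitting of qHTS concentration-response data.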

[14] = Cell Viability - LYMP2-007 (AID 979);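 note: cells exposed to compound for 24 h before reading; 0% = DMSO only and the negative end = 92 µM tetraoctylammonium bromide; nearly all actives have a fitted effect of over 60% in size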
Procedure, shortened: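 Human lymphoblastoid LYMP2-007 cells (2500/well) preincubated 5 h at 37 C, then treated 24 h at 37 C in complete medium. Viability by CellTiter-Glo ATP luminescence after 30 min at room temperature; AC50 from Hill fits.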

[15] = Cell Viability - LYMP2-008 (AID 980); note: % is set by controls: 0 for no effect and ±100 for the full control effect; nearly all actives have a fitted effect of over 60% in size
Procedure, shortened: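 LYMP2-008 lymphoblastoid cells (2500/well) plated 5 h, then treated 24 h at 37 C in complete medium. Viability read as intracellular ATP by CellTiter-Glo luminescence after 30 min at room temperature; AC50 from Hill fits.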

[16] = Cell Viability - LYMP2-014 (AID 983);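 note: series mostly up to about 92 µM; plate controls were DMSO only for no effect and 92 µM tetraoctylammonium bromide for full effect; nearly all actives have a fitted effect of over 50% in size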
Procedure, shortened: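 LYMP2-014 human lymphoblastoid cells, 2500/well, treated 24 h at 37 C in complete medium; viability by CellTiter-Glo ATP luminescence after 30 min at room temperature. AC50 from Hill fits of qHTS concentration-response; tetraoctylammonium bromide positive control.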

[17] = Cell Viability - LYMP2-018 (AID 985);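 note: compound exposure lasted 24 hr at 37 °C; plate controls were DMSO only for no effect and tetraoctylammonium bromide at 92 µM for full effect; nearly all actives have a fitted effect of over 50% in size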
Procedure, shortened: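 Human lymphoblastoid LYMP2-018 cells, 2500/well, settled 5 hr at 37 C then exposed to compound 24 hr at 37 C; intracellular ATP measured by CellTiter-Glo luminescence. AC50 from Hill-equation concentration-response fits.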

[18] = qHTS assay for small molecule agonists of the antioxidant response element (ARE) signaling pathway measured by Nrf2-dependant transcriptional activity - cell viability counter screen (AID 720653; active = well fitted curve in the direction sought with a large enough effect in the repeat runs; an effect the other way counts as inactive or inconclusive; note: % is set by controls: 0 for no effect and ±100 for the full control effect); conditions: ARE-bla HepG2 viability, CellTiter-Glo ATP luminescence, 16 h; stronger effect = lower value
Procedure, shortened: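 ARE-bla HepG2 cells (2,000/well) rested 5 hrs at 37C/5% CO2, then exposed to compounds in DMSO for 16 hrs. Viability was read in the same wells as intracellular ATP by luminescence, 30 min at room temperature after reagent addition.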

[19] = qHTS assay for cell viability of HEK293 cells (AID 743288); conditions: ATP luminescence (CellTiter-Glo), 18 h; max response: stronger effect = lower value; note: % is set by controls: 0 for no effect and ±100 for the full control effect; nearly all actives have a fitted effect of over 50% in size
Procedure, shortened: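 The Tox21 protocol used parental HEK293 cells treated for 18 h at 37 C with compounds delivered by pintool; ATP-coupled luminescence after 30 min at room temperature gave viability.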

[20] = qHTS assay for cell viability of the p53RE-bla HCT-116 cell line (AID 743292); note: % is set by controls: 0 for no effect and ±100 for the full control effect; nearly all actives have a fitted effect of over 55% in size
Procedure, shortened: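 CellSensor p53RE-bla HCT-116 cells (4,000/well) pre-incubated 5 h at 37 C, then exposed to compounds in DMSO for 16 h at 37 C. Viability read as ATP content by CellTiter-Glo luminescence after 30 min at room temperature.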

ClC(Cl)(Cl)c1ccccc1
inactive: outcome [1] | outcome [2] | outcome [3] | outcome [4] | outcome [5] | outcome [6] | Potency [7] | Potency [8] | Potency [9] | Potency [10] | Potency [11] | Potency [12] | Potency [13] | Potency [14] | Potency [15] | Potency [16] | Potency [17] | max response [18] -1.54% and 10.3% | max response [19] -4.96% and -3.96% | Potency [20]

COc1ccc(C=O)cc1OC
inactive: outcome [1] | outcome [2] | outcome [3] | outcome [4] | outcome [5] | outcome [6] | Potency [7] | Potency [8] | Potency [9] | Potency [10] | Potency [11] | Potency [12] | Potency [13] | Potency [14] | Potency [15] | Potency [16] | Potency [17] | max response [18] -2.79% and -2.46% | max response [19] -6.04% and -11.4% | Potency [20]

O=[N+]([O-])c1ccc(Cl)c(Cl)c1
inactive: outcome [1] | outcome [2] | outcome [3] | outcome [4] | outcome [5] | outcome [6] | Potency [7] | Potency [8] | Potency [9] | Potency [10] | Potency [11] | Potency [12] | Potency [13] | Potency [14] | Potency [15] | Potency [16] | Potency [17] | max response [18] -14.5% | max response [19] 7.83% | Potency [20]

CCN(CC)c1ccccc1
inactive: outcome [1] | outcome [2] | outcome [3] | outcome [4] | outcome [5] | outcome [6] | Potency [7] | Potency [8] | Potency [9] | Potency [10] | Potency [11] | Potency [12] | Potency [13] | Potency [14] | Potency [15] | Potency [16] | Potency [17] | max response [18] 7.99% | max response [19] -9.99% | Potency [20]

COc1ccc(N)cc1
inactive: outcome [1] | outcome [2] | outcome [3] | outcome [4] | outcome [5] | outcome [6] | Potency [7] | Potency [8] | Potency [9] | Potency [10] | Potency [11] | Potency [12] | Potency [13] | Potency [14] | Potency [15] | Potency [16] | Potency [17] | max response [18] 6.52% and -14.8% | max response [19] 2.27% and -1.78% | Potency [20]

Cc1ccc([N+](=O)[O-])cc1C
inactive: outcome [1] | outcome [2] | outcome [3] | outcome [4] | outcome [5] | outcome [6] | Potency [7] | Potency [8] | Potency [9] | Potency [10] | Potency [11] | Potency [12] | Potency [13] | Potency [14] | Potency [15] | Potency [16] | Potency [17] | max response [18] 4.05% and -7% | max response [19] -0.535% and -15% | Potency [20]

CCCC(=O)Cl
inactive: outcome [1] | outcome [2] | outcome [3] | outcome [4] | outcome [5] | outcome [6] | Potency [7] | Potency [8] | Potency [9] | Potency [10] | Potency [11] | Potency [12] | Potency [13] | Potency [14] | Potency [15] | Potency [16] | Potency [17] | max response [18] 18.2% | max response [19] 0.489% | Potency [20]

ClC(Cl)=C(Cl)C(Cl)=C(Cl)Cl
inactive: outcome [1] | outcome [2] | outcome [3] | outcome [4] | outcome [5] | outcome [6] | Potency [7] | Potency [8] | Potency [9] | Potency [10] | Potency [11] | Potency [12] | Potency [13] | Potency [14] | Potency [15] | Potency [16] | Potency [17] | max response [18] 5.78% and -15% | max response [19] 3.55% and -1.89% | Potency [20]

c1ccc(-c2ccccc2)cc1
inactive: outcome [1] | outcome [2] | outcome [3] | outcome [4] | outcome [5] | outcome [6] | Potency [7] | Potency [8] | Potency [9] | Potency [10] | Potency [11] | Potency [12] | Potency [13] | Potency [14] | Potency [15] | Potency [16] | Potency [17] | max response [18] -4.39% and -5.27% | max response [19] 8.08% and -1.75% | Potency [20]

Clc1nc(Cl)nc(Nc2ccccc2Cl)n1
inactive: outcome [1] | outcome [2] | outcome [3] | outcome [4] | outcome [5] | outcome [6] | Potency [7] | Potency [8] | Potency [9] | Potency [10] | Potency [11] | Potency [12] | Potency [13] | Potency [14] | Potency [15] | Potency [16] | Potency [17] | max response [18] -2.86% and -6.99% | max response [19] 1.75% and 3.89% | Potency [20]

Clc1cccc(C(Cl)(Cl)Cl)n1
inactive: outcome [1] | outcome [2] | outcome [3] | outcome [4] | outcome [5] | outcome [6] | Potency [7] | Potency [8] | Potency [9] | Potency [10] | Potency [11] | Potency [12] | Potency [13] | Potency [14] | Potency [15] | Potency [16] | Potency [17] | max response [18] 1.86% and -5.38% | max response [19] 8.34% and -7.37% | Potency [20]
